# In PubChem BioAssay (NCATS):
# Results filed as inconclusive are left out. Activity calls are given as the source filed them. The call rests on the fitted dose curve; in most records, active means well fitted activation curve with a large enough effect; inconclusive means small, poorly fitted or top-dose-only effect; inactive means no such curve, though single readings can be large or run the other way. Square brackets hold non-standard residues; d marks the D form. Peptide text beside a SMILES is read from it. ξ: configuration not given here. ξLac(3-iPr) = CC(C)CC(O)C(=O)O; NMeV = CN[CH](C(=O)O)C(C)C; βAla = NCCC(=O)O
# Biological target: Cellular tumor antigen p53 (Homo sapiens) (UniProt P04637)
# Assay: Primary qHTS for small molecule compounds that upregulate eGFP-tagged delta133p53alpha (in N-terminal) cells. (AID 2060322); further: nearly all actives have a fitted effect of over 75% in size;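 on activation: series mostly up to about 56 µM; 0% = DMSO vehicle and 100% = reference activator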
# Conditions: NCI-H358 eGFP-delta133p53alpha fluorescence, 24 h; activation: active compounds read high
# Method in brief: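 NCI-H358 cells pre-induced 24 h with 10 ng/ml doxycycline to express N-terminal eGFP-delta133p53alpha, then dosed 24 h at 37C without doxycycline; fixed, Hoechst-stained, GFP intensity by laser scanning cytometry, normalized to DMSO (0%) and 57.5 uM 5-azacytidine (100%).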
# Potency means the concentration at half of the fitted maximal effect.
# Chain of Cellular tumor antigen p53 (Homo sapiens) (P04637 whole entry, looked up): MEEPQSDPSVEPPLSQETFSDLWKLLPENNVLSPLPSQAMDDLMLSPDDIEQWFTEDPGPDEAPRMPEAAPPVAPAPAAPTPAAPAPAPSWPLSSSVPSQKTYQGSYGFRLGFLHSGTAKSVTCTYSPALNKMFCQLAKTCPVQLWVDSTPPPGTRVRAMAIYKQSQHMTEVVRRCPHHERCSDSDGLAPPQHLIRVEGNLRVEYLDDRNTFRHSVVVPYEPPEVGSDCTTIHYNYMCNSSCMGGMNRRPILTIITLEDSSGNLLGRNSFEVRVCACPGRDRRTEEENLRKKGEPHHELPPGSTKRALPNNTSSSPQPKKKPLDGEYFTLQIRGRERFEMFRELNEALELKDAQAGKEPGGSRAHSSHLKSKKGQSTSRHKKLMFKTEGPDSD
SMILES,activation,Potency
CS(=O)(=O)N(CC(=O)NCC1CC1)c1cc(C(F)(F)F)ccc1Cl,-13% (inactive),
O=c1c2cccnc2n(-c2cccc([N+](=O)[O-])c2)c(=O)n1Cc1ccncc1,-20% (inactive),
CC(=O)NC(C(=O)O[C@H]1CCC(C)(C)[C@@H]2CC=C3C(=O)OCC3(O)[C@@]12C)C(C)C (some centres not stated),20.6% (inactive),
CC(C)c1cc2c(N3CCN(C4=NCC(C)(C)S4)CC3)ncnc2s1,3.67% (inactive),
CC(=O)OC1CC(C)(C(=O)O)CC2C3=CC(=O)C4C5(C)CCC(OC6OC(C(=O)O)C(O)C(O)C6OC6OC(C(=O)O)C(O)C(O)C6O)C(C)(C)C5CCC4(C)C3(C)CCC12C (configuration not stated),-4.46% (inactive),
CC(C)CC1OC(=O)C2CCCN2C(=O)CCNC(=O)C(Cc2ccccc2)NC(=O)C(C(C)C)N(C)C(=O)C(C(C)C)N(C)C1=O (configuration not stated) (cyclo([ξLac(3-iPr)][NMeV][NMeV]F[βAla]P); configuration not given here),-23.7% (inactive),
C[C@@H]1O[C@@H](O[C@H]2[C@H](O)[C@@H](O)[C@H](OC[C@H]3O[C@@H](OC(=O)[C@]45CCC(C)(C)C[C@H]4C4=CCC6[C@@]7(C)C[C@H](O)[C@H](O[C@@H]8O[C@H](CO)[C@@H](O)[C@H](O)[C@H]8O)[C@@](C)(C(=O)O)C7CC[C@@]6(C)[C@]4(C)CC5)[C@H](O[C@@H]4O[C@H](CO)[C@@H](O)[C@H](O)[C@H]4O)[C@@H](O)[C@@H]3O)O[C@@H]2CO)[C@H](O)[C@H](O)[C@H]1O (some centres not stated),18.8% (inactive),
CC1(C)CC[C@]2(C(=O)O[C@@H]3O[C@H](CO)[C@@H](O)[C@H](O)[C@H]3O)CC[C@]3(C)C(=CCC4[C@@]5(C)CC[C@H](O[C@@H]6O[C@H](C(=O)O)[C@H](O)[C@H](O)[C@H]6O)C(C)(C)C5CC[C@]43C)[C@@H]2C1 (some centres not stated),-2.68% (inactive),
CC#C[C@@H](CC(=O)O)c1ccc(OCc2ccc(CN3CCC4(C=Cc5ccccc54)CC3)s2)cc1,4.46% (inactive),
C[C@@H]1O[C@@H](O[C@H]2[C@H](O[C@H]3[C@H](O[C@H]4CC[C@@]5(C)C(CC[C@]6(C)C5CC=C5[C@@H]7CC(C)(C)CC[C@]7(C(=O)O[C@@H]7O[C@H](CO)[C@@H](O[C@@H]8O[C@@H](C)[C@H](O)[C@@H](O)[C@H]8O)[C@H](O)[C@H]7O)CC[C@]56C)C4(C)C)OC[C@H](O)[C@@H]3O)O[C@H](CO)[C@@H](O)[C@@H]2O)[C@H](O)[C@H](O)[C@H]1O (some centres not stated),7.14% (inactive),
Cc1cc(C(N)=O)ccc1-n1c(CCC(=O)O)ccc1-c1ccc(-n2ccnc2)cc1,-2.68% (inactive),
CCN(Cc1cccnc1)C(=O)CN(c1ccc(OC)nc1)S(=O)(=O)c1ccccc1C,-3% (inactive),
Cc1onc(-c2c(F)cccc2Cl)c1C(=O)N[C@@H]1C(=O)N2[C@@H]1SC(C)(C)[C@@H]2C(=O)O,-1.67% (inactive),
O=c1[nH]c([C@@H]2CCCN2)nc2c1oc1ccc(Cl)cc12,-1% (inactive),
CC(C)(O)C1CC(=O)C2(C)C(CCC3(C)C(c4ccoc4)OC(=O)C4OC432)C12CCC(=O)OC2 (configuration not stated),-3.57% (inactive),
C=C(CO[C@@H]1O[C@H](CO[C@@H]2OC[C@](O)(CO)[C@H]2O)[C@@H](O)[C@H](O)[C@H]1O)C1Cc2cc(C(C)=O)ccc2O1 (some centres not stated),-12.2% (inactive),

SMILES,activation,Potency
COc1cccc(OC)c1-c1ccc(C[C@H](NC(=O)c2c(Cl)cccc2Cl)C(=O)O)cc1,1.67% (inactive),
CC1=CCC2C(C)(C)CCC[C@]2(C)[C@@]12CC[C@](C)(CC(=O)O)O2 (some centres not stated),27.5% (inactive),
C=CC(C)(CC/C=C(\C)C(=O)OC)OC1OC(COC(=O)CC(C)(O)CC(=O)O)C(O)C(O)C1O (configuration not stated),-3.05% (inactive),
CC12CC34C=CC(=O)C(C)(CCC(=O)O)C3C(CC1C4)O2 (configuration not stated),23.7% (inactive),
Cc1sc2c(c1C)C(c1ccc(Cl)cc1)=N[C@H](CC(=O)NCCCCNC(=O)COc1cccc3c1C(=O)N([C@H]1CCC(=O)NC1=O)C3=O)c1nnc(C)n1-2,,1690 nM (active)
CC(=O)Nc1ccn(C2COC(COC(=O)c3ccccc3)O2)c(=O)n1 (configuration not stated),16.4% (inactive),
CC1(C)C2CC[C@@]34CC(CC[C@H]3[C@]2(C)CC[C@@H]1O[C@@H]1O[C@H](CO)[C@@H](O)[C@H](O)[C@H]1O)[C@](C)(O)C4 (some centres not stated),-22.1% (inactive),
O=C(NCCN1CCCC1)c1cc(-c2ccc(CN3CCOCC3)cc2)nc2ccc(F)cc12,3.67% (inactive),
CCc1nn(CCO)c(CC)c1Oc1cc(C#N)cc(C#N)c1,11.9% (inactive),
C[C@@H]1CC[C@H]2C(C)(C)[C@H](O)[C@H](O)C[C@]2(C)[C@@]12Cc1c(O)cc3c(c1O2)CNC3=O,-3.82% (inactive),
C/C(=C/CO)CCC1C(C)CCC2C(C)(C)CCCC12C (configuration not stated),-9.92% (inactive),
COc1c2c(c(C)c3c1C(=O)OC3)O[C@@]1(C)CC(O)C(C(C)(C)O)[C@](C)(CCC(=O)O)[C@H]1C2 (some centres not stated),-9.16% (inactive),
C=CC(C)(O)C1CC2C3(C)CCCC(C)(C)C3C(O)C(O)C2(C)O1 (configuration not stated),-9.82% (inactive),
CC(=O)O[C@H]1[C@H](O)C[C@@]2(C)C(CC[C@]3(C)C2CC=C2C4CC(C)(C)CC[C@]4(C(=O)O)CC[C@]23C)C1(C)C (some centres not stated),-12.5% (inactive),
C=C1C(O)CC2C(C(=O)O)=COC(O[C@@H]3O[C@H](COC(=O)c4ccc(O)cc4)[C@@H](O)[C@H](O)[C@H]3O)C12 (some centres not stated),-6.11% (inactive),
CC(C)C[C@H](CC(=O)NO)C(=O)N[C@H](C(=O)N[C@@H](C)C(=O)NCCN)C(C)(C)C,3.67% (inactive),
